In PubChem BioAssay (NCATS):
Records with an inconclusive call do not appear. The source made the active and inactive calls. Calls follow the shape of the dose curve; as a rule, active = well fitted curve in the direction sought with a large enough effect; inconclusive = small, poorly fitted or top-dose-only effect, or another doubt; inactive = no such curve, though single readings can be large; an effect the other way counts as inactive or inconclusive.

Tests used:
[1] = qHTS of pediatric cancer cell lines to identify multiple opportunities for drug repurposing: Primary screen for A673 cells (AID 1347092); also: % is scaled to controls: 0 for no effect and ±100 for the full control effect; nearly all actives have a fitted effect of over 45% in size
Method in brief: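 Luminescence from CellTiter-Glo, taken after 15 min at room temperature, served as the proxy for metabolically active cells following 48 h treatment. Both potency and efficacy were taken from curves fitted to the titration data.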

[2] = qHTS of pediatric cancer cell lines to identify multiple opportunities for drug repurposing: Primary screen for SK-N-MC cells (AID 1347093);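 also: series mostly up to about 46 µM; plate controls were DMSO neutral control for no effect and bortezomib for full effect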
Method in brief: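 Metabolically active cells were quantified by ATP-dependent luminescence (CellTiter-Glo, 15 min at room temperature) following 48 h treatment. Cells had been plated at 500-1,000 per well and settled for 5 h beforehand.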

[3] = qHTS of pediatric cancer cell lines to identify multiple opportunities for drug repurposing: Primary screen for BT-37 cells (AID 1347094);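 also: series mostly up to about 57 µM; plate controls were DMSO for no effect and bortezomib for full effect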
Method in brief: (§1)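 ATP-based luminescence (CellTiter-Glo) quantifies viability after a 48-hour exposure. Compounds are dosed across 8 or 11 final concentrations; DMSO and 2.3 µM bortezomib serve as controls.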

[4] = qHTS of pediatric cancer cell lines to identify multiple opportunities for drug repurposing: Primary screen for NB-EBc1 cells (AID 1347095);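 also: plate controls were DMSO neutral control for no effect and bortezomib for full effect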
Method in brief: as §1

[5] = qHTS of pediatric cancer cell lines to identify multiple opportunities for drug repurposing: Primary screen for U-2 OS cells (AID 1347096);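 also: plate controls were DMSO wells for no effect and bortezomib positive control wells for full effect; nearly all actives have a fitted effect of over 50% in size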
Method in brief: (§2)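 Viability after 48 h compound treatment at 37C, 500-1,000 cells/well, read as ATP luminescence with CellTiter-Glo. Primary screens used 11-point (MIPE, 0.78 nM-46 µM) or 8-point (NPC, 0.59 nM-46 µM) final concentrations; follow-up screens used 11-point dilutions.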

[6] = qHTS of pediatric cancer cell lines to identify multiple opportunities for drug repurposing: Primary screen for Saos-2 cells (AID 1347097); also: % is scaled to controls: 0 for no effect and ±100 for the full control effect; nearly all actives have a fitted effect of over 40% in size
Method in brief: as §1

[7] = qHTS of pediatric cancer cell lines to identify multiple opportunities for drug repurposing: Primary screen for SK-N-SH cells (AID 1347098);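 also: DMSO served as neutral control and bortezomib at 2.3 µM as positive control; % is scaled to controls: 0 for no effect and ±100 for the full control effect; nearly all actives have a fitted effect of over 65% in size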
Method in brief: (§3)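 Cells (500-1,000/well) rested 5 h, then received compounds for 48 h; metabolically active cells were measured by CellTiter-Glo luminescence. Final concentrations spanned up to 46 µM (MIPE, 11-point) or 0.59 nM-46 µM (NPC, 8-point) in primary screens, 11-point in follow-ups.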

[8] = qHTS of pediatric cancer cell lines to identify multiple opportunities for drug repurposing: Primary screen for NB1643 cells (AID 1347099);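 also: plate controls were DMSO neutral control for no effect and bortezomib positive control for full effect; nearly all actives have a fitted effect of over 50% in size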
Method in brief: as §1

[9] = qHTS of pediatric cancer cell lines to identify multiple opportunities for drug repurposing: Primary screen for LAN-5 cells (AID 1347100);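 also: plate controls were DMSO neutral control for no effect and bortezomib positive control for full effect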
Method in brief: as §2

[10] = qHTS of pediatric cancer cell lines to identify multiple opportunities for drug repurposing: Primary screen for BT-12 cells (AID 1347101);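 also: plate controls were DMSO for no effect and bortezomib positive control for full effect; nearly all actives have a fitted effect of over 25% in size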
Method in brief: as §3

[11] = qHTS of pediatric cancer cell lines to identify multiple opportunities for drug repurposing: Primary screen for OHS-50 cells (AID 1347103);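 also: plate controls were DMSO neutral control for no effect and bortezomib positive control for full effect; nearly all actives have a fitted effect of over 40% in size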
Method in brief: as §3

[12] = qHTS of pediatric cancer cell lines to identify multiple opportunities for drug repurposing: Primary screen for RD cells (AID 1347104);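 also: plate controls were DMSO for no effect and bortezomib for full effect; nearly all actives have a fitted effect of over 55% in size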
Method in brief: as §1

[13] = qHTS of pediatric cancer cell lines to identify multiple opportunities for drug repurposing: Primary screen for MG 63 (6-TG R) cells (AID 1347105); also: % is scaled to controls: 0 for no effect and ±100 for the full control effect; nearly all actives have a fitted effect of over 50% in size
Method in brief: as §1

[14] = qHTS of pediatric cancer cell lines to identify multiple opportunities for drug repurposing: Primary screen for control Hh wild type fibroblast cells (AID 1347106);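 also: series mostly up to about 46 µM; % is scaled to controls: 0 for no effect and ±100 for the full control effect; a drop in luminescence marks cytotoxicity and a rise apparent proliferation; nearly all actives have a fitted effect of over 55% in size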
Method in brief: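 Cells (500-1,000/well) in growth media were settled 5 h at 37 degrees C, then given compounds for 48 h. Viability was read as CellTiter-Glo luminescence. Primary runs used MIPE at 11 points (0.78 nM-46 µM) and NPC at 8 points (0.59 nM-46 µM); follow-ups used 11 points.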

[15] = qHTS of pediatric cancer cell lines to identify multiple opportunities for drug repurposing: Primary screen for Rh30 cells (AID 1347107); also: series mostly up to about 46 µM; % is scaled to controls: 0 for no effect and ±100 for the full control effect; nearly all actives have a fitted effect of over 75% in size
Method in brief: as §2

[16] = qHTS of pediatric cancer cell lines to identify multiple opportunities for drug repurposing: Primary screen for Rh41 cells (AID 1347108);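 also: series mostly up to about 46 µM; luminescence drop marks cytotoxic hits; nearly all actives have a fitted effect of over 70% in size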
Method in brief: as §1

CSc1ccc(C(=O)c2[nH]c(=O)[nH]c2C)cc1
inactive: Potency [1] | Potency [2] | Potency [3] | Potency [4] | Potency [5] | Potency [6] | Potency [7] | Potency [8] | Potency [9] | Potency [10] | Potency [11] | Potency [12] | Potency [13] | outcome [14] | Potency [15] | Potency [16]

CN(C)C(=O)Oc1ccc[n+](C)c1
inactive: Potency [1] | Potency [2] | Potency [3] | Potency [4] | Potency [5] | Potency [6] | Potency [7] | Potency [8] | Potency [9] | Potency [10] | Potency [11] | Potency [12] | Potency [13] | outcome [14] | Potency [15] | Potency [16]

Cc1nnc(SCC2=C(C(=O)O)N3C(=O)[C@@H](NC(=O)Cn4cnnn4)[C@H]3SC2)s1
inactive: Potency [1] | Potency [2] | Potency [3] | Potency [4] | Potency [5] | Potency [6] | Potency [7] | Potency [8] | Potency [9] | Potency [10] | Potency [11] | Potency [12] | Potency [13] | outcome [14] | Potency [15] | Potency [16]

CC(C)(C)NCC(O)c1cc(O)cc(O)c1 (stereo unspecified)
inactive: Potency [1] | Potency [2] | Potency [3] | Potency [4] | Potency [5] | Potency [6] | Potency [7] | Potency [8] | Potency [9] | Potency [10] | Potency [11] | Potency [12] | Potency [13] | outcome [14] | Potency [15] | Potency [16]

CCn1nc(C(=O)O)c(=O)c2cc3c(cc21)OCO3
inactive: Potency [1] | Potency [2] | Potency [3] | Potency [4] | Potency [5] | Potency [6] | Potency [7] | Potency [8] | Potency [9] | Potency [10] | Potency [11] | Potency [12] | Potency [13] | outcome [14] | Potency [15] | Potency [16]

CCO/C([O-])=N/c1c[n+](N2CCOCC2)no1
inactive: Potency [1] | Potency [2] | Potency [3] | Potency [4] | Potency [5] | Potency [6] | Potency [7] | Potency [8] | Potency [9] | Potency [10] | Potency [11] | Potency [12] | Potency [13] | outcome [14] | Potency [15] | Potency [16]

Nc1c2c(nc3ccccc13)CCCC2O (stereo unspecified)
inactive: Potency [1] | Potency [2] | Potency [3] | Potency [4] | Potency [5] | Potency [6] | Potency [7] | Potency [8] | Potency [9] | Potency [10] | Potency [11] | Potency [12] | Potency [13] | outcome [14] | Potency [15] | Potency [16]

COCCc1ccc(OCC(O)CNC(C)C)cc1 (stereo unspecified)
inactive: Potency [1] | Potency [2] | Potency [3] | Potency [4] | Potency [5] | Potency [6] | Potency [7] | Potency [8] | Potency [9] | Potency [10] | Potency [11] | Potency [12] | Potency [13] | outcome [14] | Potency [15] | Potency [16]

CN1C(=O)CC[C@H]1c1cccnc1
inactive: Potency [1] | Potency [2] | Potency [3] | Potency [4] | Potency [5] | Potency [6] | Potency [7] | Potency [8] | Potency [9] | Potency [10] | Potency [11] | Potency [12] | Potency [13] | outcome [14] | Potency [15] | Potency [16]

CNCCC(Oc1ccccc1OC)c1ccccc1 (stereo unspecified)
inactive: Potency [1] | Potency [2] | Potency [3] | Potency [4] | Potency [5] | Potency [6] | Potency [7] | Potency [8] | Potency [9] | Potency [10] | Potency [12] | Potency [13] | outcome [14] | Potency [15] | Potency [16]

COc1ccc(CN(CCN(C)C)c2ccccn2)cc1
inactive: Potency [1] | Potency [2] | Potency [3] | Potency [4] | Potency [5] | Potency [6] | Potency [7] | Potency [8] | Potency [9] | Potency [10] | Potency [11] | Potency [12] | Potency [13] | outcome [14] | Potency [15] | Potency [16]

CCCCOCCOCCOCc1cc2c(cc1CCC)OCO2
inactive: Potency [1] | Potency [2] | Potency [3] | Potency [4] | Potency [5] | Potency [6] | Potency [7] | Potency [8] | Potency [9] | Potency [10] | Potency [12] | Potency [13] | outcome [14] | Potency [15] | Potency [16]

CN1CCN(CC(=O)N2c3ccccc3C(=O)Nc3cccnc32)CC1
inactive: activity change, negative = cytotoxic [1] 5.45% [at 4.84 µM] | activity change, negative = cytotoxic [2] -2.23% [at 4.84 µM] | activity change, negative = cytotoxic [3] 11.8% [at 6.03 µM] | activity change, negative = cytotoxic [4] 16.9% [at 4.84 µM] | activity change, negative = cytotoxic [5] 4.1% [at 4.84 µM] | activity change, negative = cytotoxic [6] -2.29% [at 4.84 µM] | activity change, negative = cytotoxic [7] 4.46% [at 6 µM] | activity change, negative = cytotoxic [8] 9.59% [at 4.84 µM] | activity change, negative = cytotoxic [9] 10.3% [at 4.84 µM] | activity change, negative = cytotoxic [10] 5.59% [at 6.03 µM] | activity change, negative = cytotoxic [11] 7.59% [at 6.18 µM] | activity change, negative = cytotoxic [12] 6.71% [at 4.84 µM] | activity change, negative = cytotoxic [13] 3.64% [at 4.84 µM] | activity change, negative = cytotoxic [14] 2.83% [at 4.84 µM] | activity change, negative = cytotoxic [15] 18% [at 4.84 µM] | activity change, negative = cytotoxic [16] 19.3% [at 4.84 µM]
